Results published in PubChem BioAssay (Tox21).
Results filed as inconclusive are left out. Active and inactive are the calls of the source. Unless noted, calls follow the shape of the dose curve; as a rule, active = well fitted curve in the direction sought with a large enough effect in the repeat runs; inconclusive = weak or mixed curves; inactive = no such curve, though single readings can be large; an effect the other way counts as inactive or inconclusive.

Columns and labels:
[1] = qHTS assay to identify small molecule agonists of the hypoxia (HIF-1) signaling pathway - cell viability counter screen (AID 1224844; calls by dose curve; also: nearly all actives have a fitted effect of over 50% in size)
Procedure, shortened: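 CellTiter-Glo luminescence read-out, 30 min RT, taken in the same wells as the beta-lactamase HRE reporter assay; HRE-bla ME-180 cells, 0.5% dialyzed FBS, 17 hr compound treatment at 37C, 5% CO2.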

[2] = qHTS assay to identify small molecule agonists of H2AX (AID 1224845; active = well fitted activation curve with a large enough effect in the signal ratio in the repeat runs, not every such curve was filed as active; the % refers to the signal ratio)
Procedure, shortened: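 Wild-type CHO-K1 cells plated overnight, then exposed 3 hr at 37C to compounds at 15 concentrations (0.76% DMSO). Lysed, then HTRF anti-pH2AX(S139)-cryptate/anti-H2AX-d2 detection after 24 hr at room temperature; emissions 665 and 620 nm.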

[3] = qHTS assay to identify small molecule agonists of the hypoxia (HIF-1) signaling pathway (AID 1224846; active = well fitted activation curve with a large enough effect in the signal ratio in the repeat runs, not every such curve was filed as active; the % refers to the signal ratio)
Procedure, shortened: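 Beta-lactamase FRET read-out (CCF4-AM substrate) from ME-180 cells carrying an HRE-driven bla reporter, after 17 hrs compound exposure at 37C/5% CO2. Cells were seeded at 2,000 per well in 0.5% dialyzed FBS medium and preincubated 5 hrs.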

[4] = qHTS assay to identify small molecule agonists of H2AX - cell viability counter screen (AID 1224847; calls by dose curve; also: top concentration of the series differs between compounds; nearly all actives have a fitted effect of over 30% in size)
Procedure, shortened: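 Compounds tested at 15 concentrations were incubated 3 hr at 37C with wild-type CHO-K1 cells; cellular ATP-based luminescence (CellTiter-Glo) indicated viability.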

[5] = qHTS assay to identify small molecule antagonists of the estrogen related receptor (ERR) signaling pathway from Tox21 library (AID 1224848); also: nearly all actives have a fitted effect of over 50% in size
Procedure, shortened: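 First, 2,000 ERR cells per well were plated and held 6 h at 37 C/5% CO2. Next, compounds in DMSO were pinned in and left 18 h at 37 C. Finally, ONE-Glo was added and luminescence read after 30 min at room temperature.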

[6] = qHTS assay to identify small molecule agonists of the estrogen related receptor (ERR) signaling pathway from Tox21 library (AID 1224849; calls by dose curve; also: nearly all actives have a fitted effect of over 15% in size); conditions: ERR reporter cell line, ONE-Glo luciferase, 18 h; at 92.4 µM (top of the series) unless noted
Procedure, shortened: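 Luminescence readout (ONE-Glo, 30 min RT) after 18 h compound exposure at 37 C of NTP-supplied ERR reporter cells; cells were plated 6 h before compound addition by pin tool.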

[7] = qHTS RealTime-Glo MT Cell Viability Assay in HepG2 cells - 24 hour (AID 1224867); also: nearly all actives have a fitted effect of over 50% in size
Procedure, shortened: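 Tox21 10K library screened in qHTS format on HepG2 cells carrying RealTime-Glo reagents. Compounds were added after a 5 h preincubation, and the luminescent signal from continuous culture was measured repeatedly during 40 h treatment.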

[8] = qHTS RealTime-Glo MT Cell Viability Assay in HEK293 cells - 32 hour (AID 1224868); also: top concentration of the series differs between compounds; nearly all actives have a fitted effect of over 50% in size
Procedure, shortened: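 Luminescence generated by NanoLuc from substrate produced by living HEK293 cells served as the viability signal. Each value reflects the reading at its stated time point during continuous 40 h compound exposure at 37 C.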

[9] = A CellTox Green Cytotoxicity Assay to monitor cytotoxicity in HEK293 cells - 0 hour (AID 1224869); also: nearly all actives have a fitted effect of over 50% in size
Procedure, shortened: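 Read-out: fluorescence of a cell-impermeant cyanine dye staining DNA of dead cells, proportional to cytotoxicity. HEK293, 600 cells/well with reagent, compound (23 nL DMSO) added after 5 h; reads at 0, 8, 16, 24, 32, 40 h.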

[10] = qHTS RealTime-Glo MT Cell Viability Assay in HepG2 cells - 40 hour (AID 1224870); also: nearly all actives have a fitted effect of over 50% in size
Procedure, shortened: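 HepG2 cells mixed with RealTime-Glo MT reagents (NanoLuc plus cell-permeant prosubstrate) were seeded at 600 cells/well, incubated 5 h at 37 C/5% CO2, then pinned with compounds in DMSO; nonlytic luminescence tracked viability during 40 h treatment.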
% is scaled to controls: 0 for no effect and ±100 for the full control effect.

CC[C@@H](CO)NC(=O)[C@@H]1C=C2c3cccc4[nH]cc(c34)C[C@H]2N(C)C1
inactive: Potency [1] | outcome [2] | outcome [3] | Potency [4] | Potency [5] | activity change, positive = activation [6] -0.565% [at 42.5 µM] | Potency [7] | Potency [8] | outcome [9] | Potency [10]

C#CC(C)(C)O
inactive: Potency [1] | outcome [2] | outcome [3] | Potency [4] | Potency [5] | activity change, positive = activation [6] -2.81% | Potency [7] | Potency [8] | outcome [9] | Potency [10]

O=C(CCl)NCO
inactive: Potency [1] | outcome [2] | outcome [3] | Potency [4] | Potency [5] | activity change, positive = activation [6] 7.02% | Potency [7] | Potency [8] | Potency [10]

Cc1ccc(S(=O)(=O)N[C@@H](CCCCN)C(=O)CCl)cc1
inactive: Potency [1] | outcome [2] | outcome [3] | Potency [4] | Potency [5] | activity change, positive = activation [6] 0.318% [at 42.5 µM] | Potency [7] | Potency [8] | outcome [9]

Clc1nc(Cl)nc(Nc2ccccc2Cl)n1
inactive: Potency [1] | outcome [2] | outcome [3] | Potency [4] | Potency [5] | activity change, positive = activation [6] 2.23% | Potency [7] | Potency [8] | outcome [9] | Potency [10]

CCCC[N+](=O)[O-]
inactive: Potency [1] | outcome [2] | outcome [3] | Potency [4] | Potency [5] | activity change, positive = activation [6] -0.684% | Potency [7] | Potency [8] | Potency [10]

CCN(CC)C1CCCCC1
inactive: Potency [1] | outcome [2] | outcome [3] | Potency [4] | Potency [5] | activity change, positive = activation [6] 0.2% | Potency [7] | Potency [8] | outcome [9] | Potency [10]

CS(=O)(=O)c1ccc(C(=O)C2C(=O)CCCC2=O)c(Cl)c1COCC(F)(F)F
inactive: Potency [1] | outcome [2] | outcome [3] | Potency [4] | Potency [5] | activity change, positive = activation [6] -5.95% | Potency [7] | Potency [8] | outcome [9] | Potency [10]

COc1cccc([C@@]2(O)CCCC[C@@H]2CN(C)C)c1
inactive: Potency [1] | outcome [2] | outcome [3] | Potency [4] | Potency [5] | activity change, positive = activation [6] 1.87% [at 42.5 µM] | Potency [7] | Potency [8] | outcome [9] | Potency [10]

CCC(CC)(CNC(=O)CCCO)c1cccc(OC)c1
inactive: Potency [1] | outcome [2] | outcome [3] | Potency [4] | Potency [5] | activity change, positive = activation [6] 4.37% [at 42.5 µM] | Potency [7] | Potency [8] | outcome [9]

CCN(CC)CCOC(=O)C(O)(c1ccccc1)c1ccccc1
inactive: Potency [1] | outcome [2] | outcome [3] | Potency [4] | Potency [5] | activity change, positive = activation [6] 2.32% [at 42.5 µM] | Potency [7] | Potency [8] | Potency [10]

OP(O)c1ccccc1
inactive: Potency [1] | outcome [2] | outcome [3] | Potency [4] | Potency [5] | activity change, positive = activation [6] 1.75% | Potency [7] | Potency [8] | outcome [9] | Potency [10]

O=C(Cl)OCc1ccccc1
inactive: Potency [1] | outcome [2] | outcome [3] | Potency [4] | Potency [5] | activity change, positive = activation [6] 6.05% | Potency [7] | Potency [8] | Potency [10]

O=S1(=O)OCCO1
inactive: Potency [1] | outcome [2] | outcome [3] | Potency [4] | Potency [5] | activity change, positive = activation [6] 5.54% | Potency [7] | Potency [8] | outcome [9] | Potency [10]

CN(C)CCN(C)C
inactive: Potency [1] | outcome [2] | outcome [3] | Potency [4] | Potency [5] | activity change, positive = activation [6] 9.25% | Potency [7] | Potency [8] | outcome [9]

COC(=O)c1ccccc1CS(=O)(=O)NC(=O)Nc1nc(OC)cc(OC)n1
inactive: Potency [1] | outcome [2] | outcome [3] | Potency [4] | Potency [5] | activity change, positive = activation [6] -0.138% | Potency [7] | Potency [8] | outcome [9] | Potency [10]

COC[C@@H](NC(C)=O)C(=O)NCc1ccccc1
inactive: Potency [1] | outcome [2] | outcome [3] | Potency [4] | Potency [5] | activity change, positive = activation [6] 4.5% [at 42.5 µM] | Potency [7] | Potency [8] | outcome [9] | Potency [10]

BrCCc1ccccc1
inactive: Potency [1] | outcome [2] | outcome [3] | Potency [4] | Potency [5] | activity change, positive = activation [6] 0.561% | Potency [7] | Potency [8] | outcome [9] | Potency [10]

COc1ccc(C=O)cc1O
inactive: Potency [1] | outcome [2] | outcome [3] | Potency [4] | Potency [5] | activity change, positive = activation [6] 2.88% | Potency [7] | Potency [8] | outcome [9]

O=C(Cl)c1ccccc1
inactive: Potency [1] | outcome [2] | outcome [3] | Potency [4] | Potency [5] | activity change, positive = activation [6] 7.58% | Potency [7] | Potency [8] | outcome [9] | Potency [10]

CNC(=O)Oc1ccccc1C(C)C
inactive: Potency [1] | outcome [2] | outcome [3] | Potency [4] | Potency [5] | activity change, positive = activation [6] 1.9% | Potency [7] | Potency [8] | outcome [9] | Potency [10]

CNC(=O)Oc1cc(C)c(N(C)C)c(C)c1
inactive: Potency [1] | outcome [2] | outcome [3] | Potency [4] | Potency [5] | activity change, positive = activation [6] 4.59% | Potency [7] | Potency [8] | outcome [9] | Potency [10]

CC(Cl)(Cl)Cl
inactive: Potency [1] | outcome [2] | outcome [3] | Potency [4] | Potency [5] | activity change, positive = activation [6] 4% | Potency [7] | Potency [8] | outcome [9] | Potency [10]

c1ccc2c(c1)CCNC2
inactive: Potency [1] | outcome [2] | outcome [3] | Potency [4] | Potency [5] | activity change, positive = activation [6] -19.6% | Potency [7]
